Results as given in PubChem BioAssay (NCATS).
Inconclusive results are not listed. Calls of active or inactive are those of the source. Calls follow the shape of the dose curve; as a rule, active = well fitted curve in the direction sought with a large enough effect; inconclusive = small, poorly fitted or top-dose-only effect, or another doubt; inactive = no such curve, though single readings can be large; an effect the other way counts as inactive or inconclusive.

Assays:
[1] = qHTS for ATAD5 Antagonist screened against the NCATS CANVASS Library (AID 1347370); conditions: HEK293T-ATAD5-luc, 5-FUrd stimulated, luminescence, 16 h; series mostly up to 46.1 µM
How it was run: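 HEK293T cells with a stably integrated ATAD5-controlled luciferase reporter were exposed to compounds (11-pt) alongside 10 uM 5-fluorouridine as ATAD5 stabilizer for 16hr at 37C. Viability was read by CellTiter-Fluor fluorescence, then ATAD5 by luminescence.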

[2] = J3T Cancer Cell Toxicity qHTS against the NCATS CANVASS Library (AID 1347371); conditions: J3T dog glioma viability, ATP luminescence, 72 h; at 46.1 µM (top of the series)
How it was run: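 J3T dog glioma cells (500 cells/well) were exposed to compounds in an 11-point series for 72 hr at 37C, 5% CO2. Cytotoxicity was read as ATP content by CellTiterGlo luminescence.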

[3] = molecular target: Nuclear receptor subfamily 1 group I member 3 (Homo sapiens) (UniProt Q14994); experiment: qHTS for Constitutive Androstane Receptor (CAR) Antagonist screened against the NCATS CANVASS Library (AID 1347372); conditions: HepG2-hCAR-CYP2B6 luciferase, CITCO-stimulated antagonist mode; series mostly up to 46.1 µM
How it was run: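 HepG2 cells stably carrying hCAR and a CYP2B6-2.2kb luciferase reporter were exposed to compounds plus 50 nM CITCO for 24hr at 37C. CAR activity was read by ONE-Glo luminescence, with viability measured first by CellTiter-Fluor.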

[4] = molecular target: Nuclear receptor subfamily 1 group I member 3 (Homo sapiens) (UniProt Q14994); experiment: qHTS for Constitutive Androstane Receptor (CAR) Agonist screened against the NCATS CANVASS Library (AID 1347373); conditions: HepG2-hCAR-CYP2B6 luciferase reporter, ONE-Glo luminescence; series mostly up to 46.1 µM
How it was run: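 HepG2 cells stably expressing hCAR and a CYP2B6-2.2kb luciferase reporter were treated for 24hr at 37C with compounds (11-point qHTS) in the presence of 1.5uM PK11195. Reporter activation was read by ONE-Glo luminescence.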

[5] = qHTS for Hypoxia signaling pathway (HIF-1) antagonists against the NCATS CANVASS Library (AID 1347374); conditions: HRE-bla ME-180 cells, HIF-1 beta-lactamase reporter, CoCl2; series mostly up to 38.3 µM
How it was run: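 HRE-bla ME-180 cells (2,000/well, 0.5% dialyzed FBS) were pre-incubated 5 h, then given an 11-point compound series plus CoCl2 (60 uM solution as added) for 17 h at 37C. CCF4 β-lactamase read (ex 405, em 460/530 nm) after 2 h at RT.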

[6] = qHTS for Hypoxia signaling pathway (HIF-1) agonists against the NCATS CANVASS Library (AID 1347375); conditions: HRE-bla ME-180 cells, HIF-1 beta-lactamase reporter, 17 h; series mostly up to 38.3 µM
How it was run: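 HRE-bla ME-180 cells (beta-lactamase reporter under hypoxia responsive element) in 0.5% dialyzed FBS medium, 5 h at 37C, then compound 17 h, 11-point qHTS series. CCF4-AM FRET substrate 2 h RT; 460/530 nm emission read.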

[7] = 10-beta competent E. coli microbial cell viability qHTS against the NCATS CANVASS Library (AID 1347376); conditions: E. coli 10-beta viability, BacTiter-Glo ATP luminescence, overnight; series mostly up to 46.1 µM
How it was run: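 10-beta competent E. coli (0.9 OD culture diluted to 0.2 OD) exposed to compounds in an 11-point qHTS series, incubated overnight at 37C, 5% CO2. Viability read as ATP by BacTiter-Glo luminescence after 20 min at room temperature.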

[8] = qHTS for H2AX Agonists against the NCATS CANVASS Library (AID 1347378); conditions: CHO-K1 H2AX phosphorylation, HTRF TR-FRET, 3 h; series mostly up to 76.9 µM
How it was run: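 Following overnight seeding, CHO-K1 cells are incubated with a concentration series of compound for 3 hr at 37C (final DMSO 0.76%). Cells are then lysed, detection antibodies added, and emission ratio 665/620 nm recorded after 24 hr at room temperature.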

[9] = qHTS for Inflammasome Signaling Inhibitors: IL-1-beta AlphaLISA screen against the NCATS CANVASS Library (AID 1347379); conditions: THP-1 LPS/ATP, IL-1B AlphaLISA secretion, 16 h; at 57.5 µM (top of the series)
How it was run: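 Human THP-1 cells were pretreated 1 hr at 37 °C with compounds (up to 57.5 uM final), then stimulated with LPS (250 ng/mL final) and ATP (1.25 mM final). Secreted IL-1B was read by AlphaLISA after 16 hr.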

[10] = Inflammasome Signaling qHTS Counterscreen: IL-1-beta AlphaLISA counterscreen against the NCATS CANVASS Library (AID 1347381); conditions: Purified IL-1beta AlphaLISA signal interference counterscreen; series mostly up to 57.5 µM
How it was run: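 To flag interference with the AlphaLISA read-out, a known amount of purified IL-1-beta (4 pg) replaced cell supernatant. Detection used anti-IL-1-beta acceptor beads, biotinylated antibody and streptavidin donor beads at room temperature.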

[11] = Cytotoxicity qHTS for assessment of Hepg2 cells membrane integrity screened against the NCATS CANVASS Library (AID 1347387); conditions: HepG2 LDH release (CytoTox-ONE) fluorescence, 5 h; series mostly up to 46.1 µM
How it was run: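 HepG2 cells (2000/well) attached overnight at 37C, then received compounds in an 11-point series at 0.59 nM - 46 uM final for 5 hr. LDH release was detected fluorometrically (ex 560/em 590 nm) with CytoTox-ONE reagent after 10 min at room temperature.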

[12] = qHTS for Activators of p53 Stress Response Pathway screened against the NCATS CANVASS Library (AID 1347388); conditions: p53RE-bla HCT-116, beta-lactamase reporter, 16 h; series mostly up to 46.1 µM
How it was run: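 p53RE-bla HCT-116 cells (4000/well) were plated 5 h at 37C, exposed to compounds for 16 h at 37C over an 11-point concentration series, then loaded with CCF4 for 2 h at room temperature; 460/530 nm emission ratio read.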

[13] = qHTS assay for small molecule disruptors of mitochondrial membrane potential screened against the NCATS CANVASS Library (AID 1347389); conditions: HepG2 mitochondrial membrane potential, m-MPI red/green ratio, 1.5 h; series mostly up to 46.1 µM
How it was run: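 HepG2 cells (2,000/well) were plated overnight at 37C, exposed to compound for 1 hr at 37C/5% CO2, then loaded with Mito-MPS dye for 30 min. Depolarization was read as a drop in red (590 nm) to green (535 nm) fluorescence ratio.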

[14] = qHTS for activators of Nrf2/ARE signaling pathway screened against the NCATS CANVASS Library (AID 1347391); conditions: ARE-bla HepG2, beta-lactamase reporter, 16 h; series mostly up to 46.1 µM
How it was run: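 ARE-bla HepG2 beta-lactamase reporter cells, 2000 cells/well, were preincubated 5 h, then exposed to compounds (11-point series) for 16 h at 37C. CCF4 fluorescence (ex 405, em 460/530 nm) after 2 h at room temperature.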

[15] = qHTS for activators of dead-cell proteases activity screened against the NCATS CANVASS Library (AID 1347392); conditions: HepG2 cytotoxicity, dead-cell protease luminescence, 5 h; series mostly up to 46.1 µM
How it was run: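 HepG2 cells (2000/well) attached 18 h at 37C, then exposed 5 h to compounds (11-point qHTS). Dead-cell protease activity read as luminescence from cell-impermeant AAF-aminoluciferin substrate after 15 min at room temperature.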

[16] = qHTS for inhibitors of ER calcium dysfunction: SERCaMP assay screened against the NCATS CANVASS Library (AID 1347393); conditions: SH-SY5Y GLuc-SERCaMP (Gaussia luciferase released on ER calcium loss) secretion, thapsigargin, luminescence; series mostly up to 76.6 µM
How it was run: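 qHTS in SH-SY5Y reporter cells: 16 h compound pretreatment, 4 h thapsigargin, then secreted Gaussia luciferase measured by luminescence.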

[17] = Vero-766 cells viability qHTS against the NCATS CANVASS Library: Counterscreen for Zika virus inhibition assay (AID 1347394); conditions: Vero 766 viability, CellTiter-Glo luminescence, 72 h; series mostly up to 46.1 µM
How it was run: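 This cytotoxicity counterscreen uses African green monkey Vero 766 cells in the absence of Zika virus. Compounds are incubated with cells for 72 h, and ATP-based luminescence reports viability.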

[18] = qHTS for inhibitors of Wild type Zika virus screened against the NCATS CANVASS Library (AID 1347396); conditions: Vero cells, Zika virus CPE, CellTiter-Glo, 72 h; series mostly up to 45.9 µM
How it was run: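 Vero 766 cells, 1000/well, o/n attach; cpds pin-transferred (11-pt qHTS); WT Zika added; 72 h, 37C, 5% CO2; CellTiter Glo lumi. Uninfected + vehicle = 100% inhibition.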

[19] = Viability qHTS for inhibitors of the SERCaMP assay screened against the NCATS CANVASS Library (AID 1347400); conditions: SH-SY5Y SERCaMP cells viability, CellTiter-Glo, 48 h; series mostly up to 92.2 µM
How it was run: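 SH-SY5Y-GLuc SERCaMP MJH297-derived cells (1000 cells/well) were pre-incubated 4 h at 37C, then exposed to compounds for 48 h. Viability was read as CellTiter-Glo luminescence; bortezomib served as positive control.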

[20] = Redox Reaction Profiling qHTS: Assay Interference Panel against the NCATS CANVASS Library (AID 1347401); conditions: resazurin-DTT redox cycling, fluorescence, 15 min; series mostly up to 57.1 µM
How it was run: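 Resazurin (5 uM) conversion to resorufin measured with 200 uM DTT in 50 mM HEPES pH 7.3, 50 mM NaCl. Compounds tested in 11-point qHTS series. Fluorescence (ex 525/em 598 nm) read before and after 15 min dark incubation.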

Measured: outcome

Nuclear receptor subfamily 1 group I member 3 (Homo sapiens), sequence (Q14994 whole entry, looked up): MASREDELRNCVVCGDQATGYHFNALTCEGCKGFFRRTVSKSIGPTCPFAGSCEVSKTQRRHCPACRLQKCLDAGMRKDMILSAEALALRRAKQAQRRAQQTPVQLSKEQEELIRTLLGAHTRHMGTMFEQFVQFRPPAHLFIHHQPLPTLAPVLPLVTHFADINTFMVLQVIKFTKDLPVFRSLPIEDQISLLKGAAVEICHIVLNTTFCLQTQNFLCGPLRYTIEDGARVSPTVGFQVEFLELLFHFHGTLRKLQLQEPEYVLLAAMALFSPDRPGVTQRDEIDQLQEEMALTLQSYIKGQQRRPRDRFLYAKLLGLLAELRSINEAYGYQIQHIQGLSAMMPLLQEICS

NCC(O)c1ccc(O)cc1 (stereo not given)
inactive: [1] | [2] | [3] | [4] | [5] | [6] | [7] | [8] | [9] | [10] | [11] | [12] | [13] | [14] | [15] | [16] | [17] | [18] | [19] | [20]
